Rows were chosen to be rich in hits. Some 13% of all compounds tested hit in one or more screens of this group.
FMDV antiviral = foot and mouth disease virus antiviral activity. AID 1159524. Potency, µM (doses to about 57.9 µM), most hits filed as inhibitors. 410,000 compounds, 1.2% hits. FMDV antiviral cell-based qHTS; calls by dose curve; tested in HEK293T cells; note: read-out not given here; nearly all actives have a fitted effect of over 45% in size
MARV entry inh = blocks Marburg virus binding to or entry into cells; Marburg virus pseudotyped entry inhibition, cell reporter; Potency, µM (top dose mostly 37.8 µM), most hits filed as inhibitors; 300,000 compounds, 1.8% hits; calls by dose curve; tested in HEK293 cells
HCV inhibitor = inhibitors of hepatitis C virus infection | Huh7.5.1 HCVcc-Cre infection, luciferase reporter, 44 h | Potency, µM (top dose mostly 41.8 µM), hits mostly inhibitors | 340,000 compounds, 3.4% hits; active = well fitted inhibition curve with a large enough effect; inconclusive = small, poorly fitted or top-dose-only effect, or another doubt; inactive = no such curve, though single readings can be large or run the other way
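Infectious HCV cell culture screen: compound-treated cells (1,000/well, pre-plated 4 h) are infected with HCVcc-Cre at roughly 0.5 moi and grown 44 h. Infection is quantified by luciferase signal after 15 min substrate incubation at room temperature.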
LASV entry inh = inhibitors of Lassa virus binding or cell entry. Lassa virus pseudotype entry inhibition, cell reporter. Potency, µM (top dose mostly 37.9 µM), most hits filed as inhibitors. 300,000 compounds, 1.2% hits. AID 540256; calls by dose curve; tested in HEK293 cells; note: nearly all actives have a fitted effect of over 50% in size
Cycloheximide cs = counter-screen for Shiga toxin inhibitors: cycloheximide protein synthesis inhibition; cell reporter, cycloheximide protein synthesis inhibition counterscreen; 300,000 compounds, 12% hits; AID 2314; max response, %; in the data active = max response mostly above about 13%, no sharp cut-off; inactive = mostly below about 14%; note: read at 38.3 µM for the half of the compounds with a filed dose
Shiga toxin inh = Shiga toxin inhibition; Vero cells, Shiga toxin protein synthesis inhibition reporter; AID 2315; 290,000 compounds, 9.2% hits; inhibition, % at 38.7 µM; in the data active = inhibition mostly above about 28%, no sharp cut-off; inactive = mostly below about 43%
Numbers stand for hits; . = inactive; ? = inconclusive; / = no result given.

SMILES	FMDV antiviral	MARV entry inh	HCV inhibitor	LASV entry inh	Cycloheximide cs	Shiga toxin inh
Cc1ccc(NC(=O)Cn2c(=O)c(C)nc3ccccc32)cc1	.	?	.	.	.	.
CCN(CC)c1cccc(OCC(=O)N2c3ccccc3CC2C)c1 (configuration not stated)	.	/	?	/	/	/
Cc1ccc(NC(=O)CSc2ccc(-c3ccc4c(c3)OCO4)nn2)cc1F	.	?	.	.	.	.
O=C1OCCN1S(=O)(=O)Nc1ccccc1	.	/	.	/	.	.
CSc1nnc(NC(=O)c2nc(S(=O)(=O)Cc3ccccc3)ncc2Cl)s1	6.3µM	?	13µM	?	54	68
COc1ccc(/C=N/N2CCOCC2)cc1O	.	?	.	.	28.2	48.0
CCc1ccc(/C=N/Nc2ncnc3nc[nH]c23)cc1	.	?	.	7.9µM	40	82
Cc1cc(C(=O)N/N=C/c2cccn2C)no1	.	.	.	.	.	18
CN1CCc2c(sc3nc(SCC(=O)NCc4ccco4)n(-c4ccccc4)c(=O)c23)C1	.	/	?	/	39	48
O=c1c(Cl)c(N2CCCCC2)cnn1-c1nc2ccccc2[nH]1	?	?	.	?	19.8	.
CC(C)c1ccc(NC(=O)CC2NCCNC2=O)cc1 (configuration not stated)	.	.	/	.	/	/
CCc1nc(Sc2nc(C)cc(C)n2)c2oc3ccccc3c2n1	.	?	?	.	.	.
Cc1nnc(C)c2c(C)n(-c3ccc(Br)cc3)c(C)c12	/	.	.	/	.	.
O=[N+]([O-])c1cccc(-c2cc3ccccc3[nH]2)c1	.	/	?	/	26.5	.
O=C(CCNC(=O)c1ccco1)Nc1nc(-c2ccccc2)cs1	.	.	?	?	/	/
CN1C(=O)NC(c2ccc(O)cc2)C(C(=O)c2cccs2)C1(O)C(F)(F)F (configuration not stated)	.	.	?	.	.	111
Cc1cc(F)ccc1NC(=O)C1CCCN(c2nnc(-n3c(C)ccc3C)s2)C1 (configuration not stated)	.	.	/	?	/	/
COC(=O)c1ccc(CSc2nnc3c(n2)[nH]c2ccccc23)cc1	.	.	.	.	.	.
Cc1ccc(-c2csc(NC(=O)c3ccco3)n2)cc1C	.	?	?	?	34	149
Cc1ccc(-c2nc(C=Nc3ccc(O)cc3)c(O)o2)cc1	.	?	?	.	43.9	124.9
COc1ccc(C(=O)N/N=C2\CCc3ccccc32)cc1OC	.	?	.	.	30	.
O=C(c1ccc(-c2ccccc2Cl)o1)N1CCC1	.	.	?	.	/	/
CC1(C)NC(=O)N(CC(=O)OCc2cc(=O)n3cc(Br)ccc3n2)C1=O	.	?	.	?	.	.
CN(C(=O)COC(=O)C1CCN(S(=O)(=O)c2c(Cl)cccc2Cl)CC1)c1ccccc1	.	.	.	.	/	/
Cc1cc(NC(=O)c2nn(C)c(C)c2[N+](=O)[O-])no1	.	.	.	.	.	.
SMILES	FMDV antiviral	MARV entry inh	HCV inhibitor	LASV entry inh	Cycloheximide cs	Shiga toxin inh
Cc1cc(NC(=O)CSCc2ccccc2)no1	.	/	.	/	.	.
CCCSc1ncc(Cl)c(C(=O)Nc2nc3ccc(OCC)cc3s2)n1	.	.	/	.	/	/
Cc1cccc(OC(C)C(=O)OCC(=O)N2CCN(c3ccccc3)CC2)c1 (configuration not stated)	.	.	.	.	/	/
N#C/C(=C\C=C\c1ccccc1[N+](=O)[O-])C(=O)NCc1ccccc1	.	?	32µM	10µM	31	.
O=C(/C=C/c1ccccc1)c1ccccc1	?	.	10µM	.	45.1	124.8
O=C(N/N=C/c1ccccc1C(=O)O)c1ccc(COc2cccc3cccnc23)cc1	.	?	.	.	.	.
COc1ccc(/C=N\NC(=O)c2ccc(F)cc2)cc1COc1cc(F)ccc1[N+](=O)[O-]	25.1µM	.	10µM	?	.	.
Cc1sc2nc(SCC(=O)NCc3ccco3)n(Cc3ccccc3)c(=O)c2c1C	.	.	2.2µM	.	.	.
COc1ccc(Cl)cc1NC(=O)Cn1c(=O)oc2cc(S(=O)(=O)N3CCCCCC3)ccc21	.	/	/	.	/	/
CCS(=O)(=O)N1Cc2ccccc2CC1C(=O)Nc1ccc(NC(C)=O)cc1 (configuration not stated)	.	.	.	.	.	.
CCC(CC)C(=O)N(C)c1c(C)nc2c(OCC3CCCCC3)cccn12	.	/	/	/	/	/
CN(C)C(=O)c1cc(C(=O)c2ccccc2Cl)c[nH]1	.	?	.	.	28.9	.
O=C(Nc1ccccc1F)c1ccc(Cn2cc(Cl)cn2)cc1	.	.	.	.	28	.
